Laboratory results from the supplement of paper PMC6555819.

Tests used:
Assay in all cases: PBM binding z-score (relative to random genomic background probes); higher = stronger binding; sequences stand for … in GC…GCGATTGACAGCGTAGAATGAAGG
[1] = system: PPARg:RXRa DBDmut IVT, anti-RXR (DBD mutation: RXRa K156A/R161A, NR concentration 270 nM, RXRa partner concentration 90 nM)
Method in brief: (§1)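 For binding z-scores, the reference was random background probes on custom Agilent 4×180K protein-binding microarrays. These arrays were incubated 1 h with ligand-free nuclear receptor dimers in PBS pH 7.4, 2% milk, 0.02% Triton X-100, 1 mM DTT, 0.2 mg/mL BSA and 0.4 mg/ml salmon testes DNA. Fluorescence was scanned after antibody detection of each partner (one per run) and regression-normalized.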

[2] = system: PPARg:RXRa IVT, anti-PPARg (NR concentration 270 nM, RXRa partner concentration 90 nM)
Method in brief: as §1

[3] = system: PPARg DBDmut:RXRa IVT, anti-PPARg (DBD mutation: PPARg1 K132A/R137A, NR concentration 270 nM, RXRa partner concentration 90 nM)
Method in brief: as §1

[4] = system: PPARg DBDmut IVT, anti-PPARg (DBD mutation: PPARg1 K132A/R137A, NR concentration 270 nM)
Method in brief: as §1

[5] = system: PPARg homodimer (NR concentration 180 nM)
Method in brief: as §1

[6] = system: PXR:RXRa (NR concentration 270 nM, RXRa partner concentration 90 nM)
Method in brief: as §1

[7] = system: PXR homodimer (NR concentration 270 nM)
Method in brief: as §1

[8] = system: RARa:RXR (NR concentration 270 nM, RXRa partner concentration 90 nM)
Method in brief: as §1

[9] = system: RARa homodimer (NR concentration 270 nM)
Method in brief: as §1

[10] = system: RARb:RXRa (NR concentration 270 nM, RXRa partner concentration 90 nM)
Method in brief: as §1

[11] = system: RARb homodimer (NR concentration 270 nM)
Method in brief: as §1

[12] = system: RARg:RXRa (NR concentration 270 nM, RXRa partner concentration 90 nM)
Method in brief: as §1

[13] = system: RARg homodimer (NR concentration 270 nM)
Method in brief: as §1

[14] = system: RXRa DBDmut IVT, anti-RXR (DBD mutation: RXRa K156A/R161A, NR concentration 90 nM)
Method in brief: as §1

[15] = system: RXRa homodimer (NR concentration 180 nM)
Method in brief: as §1

[16] = system: THRa:RXRa (NR concentration 90 nM, RXRa partner concentration 90 nM)
Method in brief: as §1

[17] = system: THRa homodimer (NR concentration 90 nM)
Method in brief: as §1

[18] = system: VDR homodimer (NR concentration 270 nM)
Method in brief: as §1

Sequence	PBM binding z-score [1]	PBM binding z-score [2]	PBM binding z-score [3]	PBM binding z-score [4]	PBM binding z-score [5]	PBM binding z-score [6]	PBM binding z-score [7]	PBM binding z-score [8]	PBM binding z-score [9]	PBM binding z-score [10]	PBM binding z-score [11]	PBM binding z-score [12]	PBM binding z-score [13]	PBM binding z-score [14]	PBM binding z-score [15]	PBM binding z-score [16]	PBM binding z-score [17]	PBM binding z-score [18]
GCTCGAAGGACAAGGTCAGAGCTTTGTCCGTAGA	-0.135	0.583	-0.7	-0.691	0.73	1.59	-0.626	2.28	-0.618	3.44	3.06	3.15	3.49	0.0106	2.51	2.65	0.93	0.387
CAAACTAGGTCAAAGGTCAAATTCGAGCCAACCA	8.73	9.36	7.2	6.6	8.4	7.16	1.57	8.86	3.32	5.62	4.86	8.92	7.49	3.06	10.2	4.77	1.67	3.08
AATCCAGGGTCACTAGGCCAGAGTAGGTACGAAT	3.69	5.76	1.17	1.11	2.8	3.49	0.164	4.74	0.405	4.36	3.4	5.39	4.98	2.49	5.55	3.54	1.29	2.57
CCTGCTAGGTAATGGTCAGCTAATCTACAGTATG	1.12	0.132	-0.293	-0.811	-0.722	-0.534	-0.524	-0.39	0.217	0.113	0.105	-0.00382	0.0688	-0.0204	-0.388	-0.173	-0.275	-0.364
TGAATGAGGTTGAAGATCAGGGAACGTGGCGTCG	-0.653	0.294	0.451	0.38	-0.432	-0.193	-0.315	0.257	-0.208	0.206	-0.485	0.258	0.179	-0.182	0.787	0.467	-0.42	-0.192
GATACAGGGCCAGCTAGAGGCCAGAGTATGGAAA	-0.745	-0.681	-0.858	-1.22	-0.793	-0.72	-0.244	-0.464	-0.203	0.56	0.561	0.806	0.594	-1.03	-0.349	-0.394	-0.861	-0.246
CGTACAAGGTCAAGGTCAGTGAAAGAGACTCGAA	4.64	5.48	1.83	0.837	4.4	5.27	1.65	5.96	2.4	5.65	5.35	6.85	7.48	3.82	6.83	4.45	3.84	3.49
AGTCAAAGTTCAGGATGAGGTAACGTAAAGCACG	0.224	2.35	0.915	0.721	2.23	3.14	1.49	3.09	0.768	4.37	3.38	4.78	4.82	2.73	3.26	4.21	1.73	2.09
TGCATGAGGTTAAAGATCAGGGAACGTGGCGTCG	0.0827	1.55	0.0491	0.396	1.07	2.23	0.0644	2.93	0.611	2.23	1.02	2.55	1.33	1.43	3.68	2.71	0.949	1.11
CCTAGTTGGTCCAGGTCACACACGCTATAGGTAC	1.21	2.28	0.272	0.266	2.22	2.34	1.6	2.66	1.7	2.59	3.15	2.68	2.73	1.35	2.64	3.72	3.98	2.54
CGGCCAAGGTCAATGCTAGGTCAGTGAAAGCATT	3.06	3.69	-0.404	-1.18	4.15	4.73	0.802	5.67	0.406	5.24	4.9	7.57	6.96	3.65	5.16	4.29	2.46	2.22
ATCTCTAGGTAACGTTCAGTGAAAGATCGATAGA	3.29	2.87	1.78	1.73	0.504	0.0439	0.0107	0.445	0.865	0.556	0.194	0.535	0.638	0.201	0.277	0.969	0.455	-0.197
CCTTACGGGTCAAAGTTATAGCACGGGTGGTACG	1.88	3.45	0.255	0.0478	2.1	3.35	0.317	4.38	1	3.7	2.72	4.74	3.89	1.42	5.29	2.3	-0.124	1.46
CCGACTGGGGCAAGGTTACGATAACGCACAGCCA	3.36	3.57	-0.0114	-0.572	0.143	0.367	-0.626	0.767	-0.286	1.66	1.22	1.18	1.56	-0.192	1.47	1.28	0.056	-0.241
ATCTATAGGTAACCAAGTTCAGTGAATGCCGAAC	2.37	1.81	0.555	1.09	0.665	2.46	2.08	0.857	0.671	1.3	1.42	0.853	0.891	1.04	0.806	1.05	0.378	2.84
CTTTACGGGTCACTCCAGGTTATAGCATCGGAGT	4.09	4.57	1.34	1.05	2.31	5.1	0.416	3.97	0.111	3.96	3.36	4.62	4.65	2.29	4.54	5.08	0.775	1.88
